# Data reported in the supplement of paper PMC9477273.
# Tested on: DRIVER-selected RNA biosensor (aptazyme) pool
# Assay: maximum fold change of ribozyme cleavage across biosensor pool versus no-compound control; higher = stronger biosensor response (ligand inhibits cleavage)
# Settings: 10 µM
# Method in brief: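 CleaveSeq on a pool of 1,730 array-resynthesized ribozyme biosensors, T7-transcribed at 37°C for 15–30 min with 9 mM rNTPs and one compound at 10 µM (added from 10x DMSO stock), then reverse-transcribed at 50°C. Cleaved and uncleaved products were PCR-barcoded and counted by Illumina sequencing. Fold change of cleavage is the ratio of cleaved:uncleaved read fractions against a no-compound condition, corrected with reference sequences; the value is the maximum over all biosensors.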
row,Structure (SMILES),maximum fold change
1,Cc1ccc(OCC(=O)N(Cc2ccccc2F)C2CCS(=O)(=O)C2)cc1C (stereo unspecified),2.91
2,CCOc1cc(CNc2ncc(-c3ccc(Br)cc3)n2C)ccc1O,2.06
3,CCOC(=O)c1c(NC(=O)COc2ccc(Cl)cc2Cl)sc2c1CCC2,3.01
4,CCOc1ccc(CCNC(=O)CCn2c(=O)c3cccn3c3cccnc32)cc1OCC,2.67
5,COCCNC(=S)NCc1ccc2[nH]c(C)cc2c1,2.32
6,c1ccc(-c2nc3cc(Oc4ccc5[nH]c(-c6ccccn6)nc5c4)ccc3[nH]2)nc1,2.66
7,Cc1ccc(-c2noc(CCC(=O)NCCN3CCOCC3)n2)cc1,3.61
8,COc1ccc(C(=O)/C=C2\Nc3ccc(C(=O)NCc4cccc(OC)c4)cc3NC2=O)cc1,7.89
9,CCOC(=O)c1cnc(SCc2cccc(C)c2)nc1N,7.72
10,Cc1nc(N2C(=O)c3oc4ccccc4c(=O)c3C2c2ccc(Cl)cc2)sc1C (stereo unspecified),2.07
11,COc1cc(-c2nc3n(n2)C(c2ccncc2)C(C(N)=O)=C(C)N3)cc(OC)c1OC (stereo unspecified),2.35
12,COCCNCc1c(C(=O)O)c(C)n(Cc2ccccc2F)c1C,2.4
13,Cc1ccc(CNc2nc3ccc(C)cc3n3cnnc23)cc1,2.77
14,O=C(c1cc(-c2ccccc2)n[nH]1)N1CCn2c1nc1ccccc12,5.17
15,Cc1c(C(=O)Nc2ccncc2)sc2nc(-c3ccccc3)cn12,3.12
16,CCOc1cc(C2c3c(-c4ccccc4O)n[nH]c3C(=O)N2CCO)ccc1OCc1ccccc1 (stereo unspecified),3.55

row,Structure (SMILES),maximum fold change
1,Cc1ccc(CNCc2c(C(=O)O)c(C)n(Cc3ccccc3C)c2C)o1,3.25
2,Cc1ccc(C(=O)/C=C2\Nc3ccccc3NC2=O)cc1C,7.35
3,NC(=O)c1nc2n(c1N)CCCCC2,2.43
4,Cc1c[n+]([O-])n(-c2ccc(C(=O)O)cc2)n1,2.15
5,CCOCCCNC(=O)c1cc(C)nn1-c1ccccc1,2.81
6,CC(=Cc1ccccc1)/C=C1N=C(/C=C/c2ccccc2)OC/1=O,2.27
7,COc1ccc(/C=C/C(=O)Nc2nc3ccc(S(C)(=O)=O)cc3s2)cc1Br,3.76
8,c1ccc2nc3c(nc2c1)c1ccccc1n3CN1CCCCC1,10.9
9,CCOc1ccc(/C=C2\SC(N3CC(C)OC(C)C3)=NC2=O)cc1 (stereo unspecified),2.08
10,Cc1ccc(-c2noc(CCC(=O)NCc3ccc(F)cc3Cl)n2)cc1,3.35
11,CC12CCC(C(=O)O)(c3nc4ccc5ncccc5c4nc31)C2(C)C (stereo unspecified),2.74
12,CN(CCCNC(=O)c1ccc(CS(=O)(=O)Cc2cccc(Cl)c2)o1)C1CCCCC1,1.94
13,CCc1ccc(C2c3c(-c4ccccc4O)n[nH]c3C(=O)N2CC2CCCO2)cc1 (stereo unspecified),1.83
14,Cc1ccc(-c2noc(CCC(=O)N3CCN(Cc4ccccc4)CC3)n2)cc1,3.6
15,CC(NC(=O)/C=C/c1ccccc1Cl)c1ccccc1 (stereo unspecified),2.1
